Each structure is given as a SMILES string. Calls of active or inactive are those of the source. How the source made its calls: active means hit-call score of the fitted dose curve at least 0.9, where 1 is the maximum; inactive means score below 0.9.

The record followed here is PubChem BioAssay (EPA / NIEHS).

This test is described as follows: CCTE_Padilla_ZF_Score.Tail: CCTE's 144 Hour Post-fertilization zebrafish Assay Score for Tail Malformation, Padilla Lab (AID 2284414). Summed up:
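Tail malformations were scored at 6 dpf by two blinded assessors under a stereo microscope. Chorionated embryos had been exposed from 6-8 hpf in sealed wells of 10% Hanks' at 26 C, then rinsed free of chemical at 5 dpf.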
In the case of `FC(F)(F)C(F)(F)C(F)(F)C(F)(F)C(F)(F)C(F)(F)CC1CO1` (configuration not stated), the compound was classed as inactive.

As for `C=CC(F)(F)C(F)(F)C(F)(F)C(F)(F)C(F)(F)C(F)(F)C(F)(F)C(F)(F)F`, the outcome was inactive.

For the compound `FC(F)(F)C(F)(F)C(F)(F)C(F)(F)C(F)(F)C(F)(F)C(F)(F)C(F)(F)F`, the call was inactive.

With `FC(F)(F)C(F)(F)C(F)(F)C(F)(F)C(F)(F)C(F)(F)C(F)(F)I`, the compound was classed as inactive.

Take `O=C(O)C(F)(F)C(F)(F)OC(F)(F)F`: the compound was called inactive.

Turning to `O=C(O)C(F)(F)C(F)(F)C(F)F`, the result was inactive.

For `O=C(O)C(F)(F)C(F)(F)F`, the outcome was inactive.

For the compound `N=C(N)C(F)(F)C(F)(F)C(F)(F)C(F)(F)C(F)(F)C(F)(F)C(F)(F)F`, the result was inactive.

For `O=C(O)C(F)(F)C(F)(F)C(F)(F)C(F)(F)C(F)(F)C(F)(F)C(F)(F)C(F)(F)Cl`, the compound was called inactive.

Consider `O=S(=O)(OCCOC(F)(F)F)C(F)(F)F`, for which the compound was called inactive.

For `FC(F)(F)C(F)(F)CNCC(F)(F)C(F)(F)F`, the outcome was inactive.

Turning to `O=C(O)C(F)(OC(F)(F)C(F)(OC(F)(F)C(F)(OC(F)(F)C(F)(F)C(F)(F)F)C(F)(F)F)C(F)(F)F)C(F)(F)F` (configuration not stated), the call was inactive.

As for `C=CC(=O)OCC(F)(F)C(F)(F)C(F)(F)C(F)(F)COC(=O)C=C`, the call was inactive.

`O=C(O)C=C(C(F)(F)F)C(F)(F)F`: the outcome was inactive.

Consider `Cc1ccc(S(=O)(=O)OCC(F)(F)C(F)(F)C(F)(F)C(F)(F)C(F)(F)C(F)F)cc1`, for which the compound was called inactive.

Turning to `FC(F)(F)C(F)(F)C(F)(F)CI`, the result was inactive.

For the compound `O=S(=O)(O)C(F)(F)C(F)(F)C(F)(F)C(F)(F)C(F)(F)C(F)(F)C(F)(F)F`, the AC50 (as a rule, the concentration giving half of the maximal activity seen) is 31.2 µM (active).
